# Screening results deposited in PubChem by several laboratories.
# GRIN3A LBD mod: binders of NR3A ligand-binding domain, primary screen, biophysical, differential scanning fluorimetry, uHTS. Tm shift relative to glycine control, % at 25 µM. NR3A LBD differential scanning fluorimetry, Tm shift; 0% = protein alone, 100% = glycine-bound protein. Glutamate receptor ionotropic, NMDA 3A (GRIN3A) ligand-binding domain. actives 2.5% (n = 340,000);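 active means melting temperature shift of at least 10% of the positive control shift, at one fixed dose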
# NadD inh: inhibitors of S. aureus NadD, primary screen, biochemical, colorimetric, uHTS. actives 0.78% (n = 360,000). Nicotinate-nucleotide adenylyltransferase NadD (Staphylococcus aureus N315). inhibition, % at 20 µM. purified NadD enzyme, colorimetric absorbance read-out; in the data active means inhibition above about 26%
# esBAF inh: Bmi1 luciferase reporter increase in mESCs, primary screen, esBAF inhibitor project, mouse ES cells, Bmi1 luciferase knock-in, single point. 24 h; 100% = twice the neutral-well signal. reporter increase, % at 12.5 µM. actives 2% (n = 350,000). AID 602393, 2012; in the data active means activation above about 40%;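 further: 0% = median of the plate's neutral control wells and 100% = double that signal; a rise in the Bmi1 reporter signal indicates esBAF inhibition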
# SKN-1 block: suppressors of acrylamide-induced Pgst-4::GFP reporter in worms, primary screen, SKN-1 inhibitor project, whole organism, uHTS, GFP/RFP fluorescence ratio, strain VP596 | C. elegans VP596 Pgst-4::GFP/RFP ratio, 24 h | actives 0.49% (n = 360,000) | inhibition, % at 21.8 µM;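 active means interference check ratio from 0.5 to 1.5 plus GFP to RFP signal ratio inhibition reaching or exceeding a fixed threshold, cut at about 30% in these data, passing the limit was not always enough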
# SMARCA2 activ: SMARCA2 (BRM) function activators, primary screen, cell-based, luminescence, high throughput. activation, % at 9.1 µM. MG213 cells, MMTV-luciferase reporter, dexamethasone, overnight. actives 1% (n = 370,000); in the data active means activation above about 7.8%;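 further: 0% = vehicle wells and 100% = reference activator wells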
# Vif inh: HIV Vif self-association inhibitors, primary screen, imaging, HEK293T, single point; HEK293T cells, Vif self-association by quenched fluorescence, 24 h; inhibition, % at 7.49 µM; actives 0.35% (n = 340,000); in the data active means inhibition above about 50%, passing the limit was not always enough
# Numbers without * were called inactive; . = not tested or not shown. Rows were chosen to be rich in hits. Some 5.2% of all compounds tested hit in one or more screens of this group.
SMILES,GRIN3A LBD mod,NadD inh,esBAF inh,SKN-1 block,SMARCA2 activ,Vif inh
CCOC(=O)C1=C(C)NC(C)=C(C(=O)OC)C1c1cccc([N+](=O)[O-])c1 (centres undefined),-23,-3,-1,20,-1,135*
O=[N+]([O-])c1ccc(/C=N/Nc2ccnc3cc(Cl)ccc23)o1,17*,27,-3,2,3,-10
CS(=O)(=O)N1[C@H](C(=O)NC2CCC2)[C@@H](CO)[C@@H]2Cn3c(ccc(-c4ccccc4)c3=O)[C@@H]21,.,.,-1,.,.,.
C[C@H](CO)N1C[C@H](C)[C@@H](CN(C)C(=O)Nc2ccccc2)Oc2ccc(NC(=O)CCC(F)(F)F)cc2CC1=O,.,.,-6,.,.,.
O=C(NCCc1c[nH]c2ccccc12)c1cc(Cl)c2c(c1)OCO2,30*,-3,47*,-9,4,-7
Cc1c(CCOC(=O)CC23CC4CC(CC(C4)C2)C3)sc[n+]1CC(=O)c1ccccc1,-2,5,.,-1,-4,-2
CCOC(=O)CC(NC(=O)c1cc2cccc(OC)c2oc1=O)c1ccc(OC)cc1 (centres undefined),-1,-4,50*,3,2,-12
COc1ccc(CCC(=O)N/N=C/c2ccc3c(c2)OCO3)cc1,1,-2,56*,0,1,-6
COCC(=O)N1[C@@H](C#N)[C@H](c2ccc(-c3cccc(F)c3)cc2)[C@@H]1CO,.,.,-1,.,.,.
CCCCC(=O)Nc1cccc(-c2nnc(-c3ccccc3)o2)c1,-10,-3,7,1,2,.
C[C@H](CO)N1C[C@H](C)[C@@H](CN(C)Cc2ccc(-c3ccccc3)cc2)Oc2ccc(NC(=O)Cc3ccccc3)cc2C1=O,.,.,0,.,.,.
Cc1noc(C)c1S(=O)(=O)Nc1ccc2c(c1)C(=O)N([C@H](C)CO)C[C@H](C)[C@H](CN(C)C)O2,.,.,1,.,.,.
COC(=O)c1cccc(CN2C(=O)C(C)Sc3cc(Cl)ccc32)c1 (centres undefined),.,-9,45*,1,3,-19
CCOc1cc(/C=N\NC(=O)Cc2ccccc2)ccc1OCC(=O)Nc1ccc(C)c(C)c1,-1,5,-1,3,0,31
Cc1ccc(C)n1-n1cnc2sc(-c3ccccc3)cc2c1=O,-20,7,18,1,-2,-4
C[C@@H]1CN([C@@H](C)CO)C(=O)c2ccccc2-c2ccccc2CO[C@@H]1CN(C)C(=O)c1ccccc1,.,.,-3,.,.,.
COc1ccc(Nc2nc3ccccc3nc2NS(=O)(=O)c2cccs2)cc1,22*,-2,0,15,-3,-18
C[C@@H]1CN([C@H](C)CO)C(=O)c2cc(NS(=O)(=O)c3ccc(F)cc3)ccc2O[C@@H](C)CCCCO[C@H]1CN(C)Cc1ccncc1,.,.,1,.,.,.
FC(F)(F)c1ccccc1Cc1c(-c2cccc(Cl)c2)nc2ccc(Br)cn12,.,7,42*,21,2,.
CN(C)C(=O)c1ccc(-c2ccc3c(c2)[C@H]2[C@H](CCN2C(=O)C2CCC2)[C@H](CO)N3C)cc1,.,.,2,.,.,.
CCCNC(=O)Nc1ccc2c(c1)C(=O)N(C)C[C@H](OC)[C@@H](C)CN(C(=O)c1ccccc1F)[C@H](C)CO2,.,.,-1,.,.,.
Cc1[nH]c(=O)c(C(=O)/C=C/c2ccccc2F)c2c1CCCC2,-2,1,43*,-5,-8,-7
Cc1ccc(C(=O)NCCn2cc(SCC(=O)N3CCOCC3)c3ccccc32)cc1,-4,-2,53*,19,-6,-2
CN(C)CCCNc1nc2cc(-c3ccc4c(ccn4C)c3)sc2c(=O)n1C,.,19,67*,-13,8,.
Cc1ccc(C(=O)Nc2nnc(S(=O)(=O)N3CCCCCC3)s2)cc1,0,3,9,-14,2,.
CC(NC(=O)c1ccccc1Cl)c1nnc(SCC(=O)Nc2ccc(C(=O)O)cc2)n1C (centres undefined),16*,7,9,17,0,19
O=C(Nc1ccccc1F)Nc1cc(S(=O)(=O)N2CCOCC2)ccc1N1CCCC1,-1,1,.,7,3,6
CC(C)c1ccc(-c2nc(N3CCCCC3)[nH]c(=O)c2C#N)cc1,-3,5,3,-6,0,-2
